# Experimental data reported in the supplement of paper PMC11732987, “Enantioselective OTUD7B fragment discovery through chemoproteomics screening and high-throughput optimisation” (Communications Chemistry, 2025).
# A number with no mark means an inactive call.
# Legend:
# Assay in all cases: log2 ratio of Biotin-Ahx-Ub-VS probe labelling (compound/DMSO); higher = less target engagement, active = hit call of the paper (q ≤ 0.05, log2 ratio ≤ -1)
# Conditions in all cases: treatment time: 3 h
# [1] = compound: CCC1N(CCc2sccc12)C(=O)CCl
# Summary of the method: (§1)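 Compound at 50 or 200 µM, or DMSO, was applied for 3 h in triplicate to HEK293T lysate (495 µg per sample, Tris/CHAPS/IGEPAL buffer with protease inhibitors), after which Biotin-Ahx-Ub-VS was added at 0.5 µM final for 1 h. The labelled DUBs were pulled down with NeutrAvidin, digested with LysC and trypsin, and run by diaPASEF LC-MS/MS. Ratios are averaged base-two logs of compound over DMSO from median-normalised label-free quantities by unpaired t-test, counting only proteins with at least 2 unique peptides.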
# [2] = compound: CN1c2ccccc2C(CS1(=O)=O)NC(=O)CCl
# Summary of the method: as §1
# [3] = compound: Cl.ClCC(=O)N1CCc2ncncc2C1
# Summary of the method: as §1
# [4] = compound: Cl.Cn1ncc2C(CCCc12)NC(=O)CCl
# Summary of the method: as §1
# [5] = compound: ClCC(=O)NC1CCOc2ccccc12
# Summary of the method: as §1
# [6] = compound: ClCC(=O)NC1CCCc2ccccc12
# Summary of the method: (§2)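 HEK293T lysate (495 µg per sample, in Tris/CHAPS/IGEPAL buffer with protease inhibitors) was treated in triplicate with compound over a concentration series or DMSO for 3 h, then with Biotin-Ahx-Ub-VS (0.5 µM final) for 1 h. Labelled DUBs were NeutrAvidin-enriched, digested with LysC and trypsin, and run by diaPASEF LC-MS/MS. Spectronaut label-free protein quantities were global-median-normalised. Values are average log2 ratios compound/DMSO from an unpaired t-test, using proteins with ≥2 unique peptides.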
# [7] = compound: ClCC(=O)N[C@@H]1CCCc2ccccc12
# Summary of the method: as §2
# [8] = compound: ClCC(=O)N[C@H]1CCCc2ccccc12
# Summary of the method: as §2
# [9] = compound: CCC1N(CCc2cc(OC)c(Cl)cc12)C(=O)CCl
# Summary of the method: as §1
# [10] = compound: CCCC1N(CCc2cc(OC)c(OC)cc12)C(=O)CCl
# Summary of the method: as §1
# UniProt O94966, sequence (O94966 whole entry): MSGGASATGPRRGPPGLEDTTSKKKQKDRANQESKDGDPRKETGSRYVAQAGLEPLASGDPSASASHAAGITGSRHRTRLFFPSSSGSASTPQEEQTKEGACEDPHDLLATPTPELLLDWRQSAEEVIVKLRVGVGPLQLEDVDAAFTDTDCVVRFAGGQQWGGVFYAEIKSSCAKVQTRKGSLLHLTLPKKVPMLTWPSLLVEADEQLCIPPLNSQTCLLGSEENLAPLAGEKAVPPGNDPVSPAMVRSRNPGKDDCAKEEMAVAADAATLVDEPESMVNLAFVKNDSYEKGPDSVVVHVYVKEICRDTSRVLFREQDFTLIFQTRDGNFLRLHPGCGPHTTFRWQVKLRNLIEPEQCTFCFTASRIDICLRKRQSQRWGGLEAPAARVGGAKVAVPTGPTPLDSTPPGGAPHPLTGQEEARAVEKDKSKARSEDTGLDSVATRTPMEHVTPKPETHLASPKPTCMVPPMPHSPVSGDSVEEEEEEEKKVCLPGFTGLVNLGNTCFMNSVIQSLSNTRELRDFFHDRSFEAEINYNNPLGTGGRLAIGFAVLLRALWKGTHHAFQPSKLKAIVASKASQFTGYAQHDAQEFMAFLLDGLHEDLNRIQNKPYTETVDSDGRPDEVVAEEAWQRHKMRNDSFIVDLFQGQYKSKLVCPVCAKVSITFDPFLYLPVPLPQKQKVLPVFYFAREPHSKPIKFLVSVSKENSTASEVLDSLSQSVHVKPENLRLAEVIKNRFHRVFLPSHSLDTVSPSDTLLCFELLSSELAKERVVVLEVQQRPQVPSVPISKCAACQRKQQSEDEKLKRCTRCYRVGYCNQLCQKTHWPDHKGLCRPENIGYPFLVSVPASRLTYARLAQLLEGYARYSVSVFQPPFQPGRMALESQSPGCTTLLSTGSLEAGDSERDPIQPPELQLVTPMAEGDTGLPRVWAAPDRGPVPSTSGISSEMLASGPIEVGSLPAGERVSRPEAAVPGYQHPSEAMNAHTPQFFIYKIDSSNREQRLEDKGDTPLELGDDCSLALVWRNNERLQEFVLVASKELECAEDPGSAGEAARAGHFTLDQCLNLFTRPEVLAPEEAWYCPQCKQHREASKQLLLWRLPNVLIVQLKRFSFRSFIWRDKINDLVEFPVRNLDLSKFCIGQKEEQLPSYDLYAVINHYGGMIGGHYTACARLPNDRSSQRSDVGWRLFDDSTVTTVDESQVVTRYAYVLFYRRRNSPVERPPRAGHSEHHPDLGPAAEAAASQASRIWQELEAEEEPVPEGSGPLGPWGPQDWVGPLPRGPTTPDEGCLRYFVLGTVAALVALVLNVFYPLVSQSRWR
# UniProt Q5VVQ6, sequence (Q5VVQ6 whole entry): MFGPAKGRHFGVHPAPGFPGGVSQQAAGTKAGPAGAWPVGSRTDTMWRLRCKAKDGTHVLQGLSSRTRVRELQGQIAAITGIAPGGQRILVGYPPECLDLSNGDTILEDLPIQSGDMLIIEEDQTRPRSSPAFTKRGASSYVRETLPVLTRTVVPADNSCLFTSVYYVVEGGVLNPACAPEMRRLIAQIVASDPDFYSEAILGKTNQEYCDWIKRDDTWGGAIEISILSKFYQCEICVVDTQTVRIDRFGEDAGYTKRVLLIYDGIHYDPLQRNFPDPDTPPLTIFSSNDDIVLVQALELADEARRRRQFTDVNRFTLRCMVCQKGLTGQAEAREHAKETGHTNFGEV
target,measurement,setting,value
YOD1 (UniProt Q5VVQ6),log2 ratio of Biotin-Ahx-Ub-VS probe labelling,[1]; compound concentration: 50uM,-0.141
same,log2 ratio of Biotin-Ahx-Ub-VS probe labelling,[1]; compound concentration: 200uM,-0.171
same,log2 ratio of Biotin-Ahx-Ub-VS probe labelling,[2]; compound concentration: 50uM,-0.237
same,log2 ratio of Biotin-Ahx-Ub-VS probe labelling,[2]; compound concentration: 200uM,-0.218
same,log2 ratio of Biotin-Ahx-Ub-VS probe labelling,[3]; compound concentration: 50uM,-0.0162
same,log2 ratio of Biotin-Ahx-Ub-VS probe labelling,[3]; compound concentration: 200uM,-0.45
same,log2 ratio of Biotin-Ahx-Ub-VS probe labelling,[4]; compound concentration: 50uM,0.0347
same,log2 ratio of Biotin-Ahx-Ub-VS probe labelling,[4]; compound concentration: 200uM,-0.0749
same,log2 ratio of Biotin-Ahx-Ub-VS probe labelling,[5]; compound concentration: 50uM,-0.0482
same,log2 ratio of Biotin-Ahx-Ub-VS probe labelling,[5]; compound concentration: 200uM,0.0949
same,log2 ratio of Biotin-Ahx-Ub-VS probe labelling,[6]; compound concentration: 0.78uM,-0.286
same,log2 ratio of Biotin-Ahx-Ub-VS probe labelling,[6]; compound concentration: 1.56uM,-0.115
same,log2 ratio of Biotin-Ahx-Ub-VS probe labelling,[6]; compound concentration: 3.13uM,-0.302
same,log2 ratio of Biotin-Ahx-Ub-VS probe labelling,[6]; compound concentration: 6.25uM,-0.266
same,log2 ratio of Biotin-Ahx-Ub-VS probe labelling,[6]; compound concentration: 12.5uM,-0.478
same,log2 ratio of Biotin-Ahx-Ub-VS probe labelling,[6]; compound concentration: 25uM,-0.333
same,log2 ratio of Biotin-Ahx-Ub-VS probe labelling,[6]; compound concentration: 50uM,-0.142
same,log2 ratio of Biotin-Ahx-Ub-VS probe labelling,[6]; compound concentration: 100uM,-0.14
same,log2 ratio of Biotin-Ahx-Ub-VS probe labelling,[6]; compound concentration: 200uM,-0.258
same,log2 ratio of Biotin-Ahx-Ub-VS probe labelling,[7]; compound concentration: 0.78uM,-0.469
same,log2 ratio of Biotin-Ahx-Ub-VS probe labelling,[7]; compound concentration: 1.56uM,-0.274
same,log2 ratio of Biotin-Ahx-Ub-VS probe labelling,[7]; compound concentration: 3.13uM,-0.434
same,log2 ratio of Biotin-Ahx-Ub-VS probe labelling,[7]; compound concentration: 6.25uM,-0.346
same,log2 ratio of Biotin-Ahx-Ub-VS probe labelling,[7]; compound concentration: 12.5uM,-0.221
same,log2 ratio of Biotin-Ahx-Ub-VS probe labelling,[7]; compound concentration: 25uM,-0.268
same,log2 ratio of Biotin-Ahx-Ub-VS probe labelling,[7]; compound concentration: 50uM,-0.264
same,log2 ratio of Biotin-Ahx-Ub-VS probe labelling,[7]; compound concentration: 100uM,-0.248
same,log2 ratio of Biotin-Ahx-Ub-VS probe labelling,[7]; compound concentration: 200uM,-0.262
same,log2 ratio of Biotin-Ahx-Ub-VS probe labelling,[8]; compound concentration: 0.78uM,-0.197
same,log2 ratio of Biotin-Ahx-Ub-VS probe labelling,[8]; compound concentration: 1.56uM,-0.309
same,log2 ratio of Biotin-Ahx-Ub-VS probe labelling,[8]; compound concentration: 3.13uM,-0.298
same,log2 ratio of Biotin-Ahx-Ub-VS probe labelling,[8]; compound concentration: 6.25uM,-0.173
same,log2 ratio of Biotin-Ahx-Ub-VS probe labelling,[8]; compound concentration: 12.5uM,-0.186
same,log2 ratio of Biotin-Ahx-Ub-VS probe labelling,[8]; compound concentration: 25uM,-0.167
same,log2 ratio of Biotin-Ahx-Ub-VS probe labelling,[8]; compound concentration: 50uM,-0.0663
same,log2 ratio of Biotin-Ahx-Ub-VS probe labelling,[8]; compound concentration: 100uM,-0.169
same,log2 ratio of Biotin-Ahx-Ub-VS probe labelling,[8]; compound concentration: 200uM,-0.282
same,log2 ratio of Biotin-Ahx-Ub-VS probe labelling,[9]; compound concentration: 50uM,0.213
same,log2 ratio of Biotin-Ahx-Ub-VS probe labelling,[9]; compound concentration: 200uM,-0.308
same,log2 ratio of Biotin-Ahx-Ub-VS probe labelling,[10]; compound concentration: 50uM,-0.12
same,log2 ratio of Biotin-Ahx-Ub-VS probe labelling,[10]; compound concentration: 200uM,-0.312
USP19 (UniProt O94966),log2 ratio of Biotin-Ahx-Ub-VS probe labelling,[1]; compound concentration: 50uM,-0.285
same,log2 ratio of Biotin-Ahx-Ub-VS probe labelling,[1]; compound concentration: 200uM,-0.845
same,log2 ratio of Biotin-Ahx-Ub-VS probe labelling,[2]; compound concentration: 50uM,-0.191
same,log2 ratio of Biotin-Ahx-Ub-VS probe labelling,[2]; compound concentration: 200uM,-0.286
same,log2 ratio of Biotin-Ahx-Ub-VS probe labelling,[3]; compound concentration: 50uM,-0.264
same,log2 ratio of Biotin-Ahx-Ub-VS probe labelling,[3]; compound concentration: 200uM,-1.13 (active)
same,log2 ratio of Biotin-Ahx-Ub-VS probe labelling,[4]; compound concentration: 50uM,0.00316
same,log2 ratio of Biotin-Ahx-Ub-VS probe labelling,[4]; compound concentration: 200uM,-0.0581
same,log2 ratio of Biotin-Ahx-Ub-VS probe labelling,[5]; compound concentration: 50uM,-0.218
same,log2 ratio of Biotin-Ahx-Ub-VS probe labelling,[5]; compound concentration: 200uM,-0.211
same,log2 ratio of Biotin-Ahx-Ub-VS probe labelling,[6]; compound concentration: 0.78uM,0.0115
same,log2 ratio of Biotin-Ahx-Ub-VS probe labelling,[6]; compound concentration: 1.56uM,0.0325
same,log2 ratio of Biotin-Ahx-Ub-VS probe labelling,[6]; compound concentration: 3.13uM,-0.14
same,log2 ratio of Biotin-Ahx-Ub-VS probe labelling,[6]; compound concentration: 6.25uM,-0.00117
same,log2 ratio of Biotin-Ahx-Ub-VS probe labelling,[6]; compound concentration: 12.5uM,-0.0872
same,log2 ratio of Biotin-Ahx-Ub-VS probe labelling,[6]; compound concentration: 25uM,-0.173
same,log2 ratio of Biotin-Ahx-Ub-VS probe labelling,[6]; compound concentration: 50uM,-0.131
same,log2 ratio of Biotin-Ahx-Ub-VS probe labelling,[6]; compound concentration: 100uM,-0.081
same,log2 ratio of Biotin-Ahx-Ub-VS probe labelling,[6]; compound concentration: 200uM,-0.216
same,log2 ratio of Biotin-Ahx-Ub-VS probe labelling,[7]; compound concentration: 0.78uM,-0.105
same,log2 ratio of Biotin-Ahx-Ub-VS probe labelling,[7]; compound concentration: 1.56uM,-0.0178
same,log2 ratio of Biotin-Ahx-Ub-VS probe labelling,[7]; compound concentration: 3.13uM,-0.00588
same,log2 ratio of Biotin-Ahx-Ub-VS probe labelling,[7]; compound concentration: 6.25uM,0.0401
same,log2 ratio of Biotin-Ahx-Ub-VS probe labelling,[7]; compound concentration: 12.5uM,-0.0591
same,log2 ratio of Biotin-Ahx-Ub-VS probe labelling,[7]; compound concentration: 25uM,-0.121
same,log2 ratio of Biotin-Ahx-Ub-VS probe labelling,[7]; compound concentration: 50uM,-0.26
same,log2 ratio of Biotin-Ahx-Ub-VS probe labelling,[7]; compound concentration: 100uM,-0.182
same,log2 ratio of Biotin-Ahx-Ub-VS probe labelling,[7]; compound concentration: 200uM,-0.339
same,log2 ratio of Biotin-Ahx-Ub-VS probe labelling,[8]; compound concentration: 0.78uM,-0.0486
same,log2 ratio of Biotin-Ahx-Ub-VS probe labelling,[8]; compound concentration: 1.56uM,-0.0156
same,log2 ratio of Biotin-Ahx-Ub-VS probe labelling,[8]; compound concentration: 3.13uM,0.00736
same,log2 ratio of Biotin-Ahx-Ub-VS probe labelling,[8]; compound concentration: 6.25uM,0.0504
same,log2 ratio of Biotin-Ahx-Ub-VS probe labelling,[8]; compound concentration: 12.5uM,-0.0195
same,log2 ratio of Biotin-Ahx-Ub-VS probe labelling,[8]; compound concentration: 25uM,-0.0989
same,log2 ratio of Biotin-Ahx-Ub-VS probe labelling,[8]; compound concentration: 50uM,-0.0366
same,log2 ratio of Biotin-Ahx-Ub-VS probe labelling,[8]; compound concentration: 100uM,-0.126
same,log2 ratio of Biotin-Ahx-Ub-VS probe labelling,[8]; compound concentration: 200uM,-0.311
same,log2 ratio of Biotin-Ahx-Ub-VS probe labelling,[9]; compound concentration: 50uM,-0.648
same,log2 ratio of Biotin-Ahx-Ub-VS probe labelling,[9]; compound concentration: 200uM,-2.38 (active)
same,log2 ratio of Biotin-Ahx-Ub-VS probe labelling,[10]; compound concentration: 50uM,-1.67 (active)
same,log2 ratio of Biotin-Ahx-Ub-VS probe labelling,[10]; compound concentration: 200uM,-3.32 (active)
